CYP2C19 inhib – blocks human cytochrome P450 2C19. P33261. CYP2C19 Supersomes, luciferin-H EGE luminescence, 30 min. inhibition, % at 5 µM. 96,000 tested, 21% active. AID 778;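 active = CYP2C19 inhibition above a set limit at 5 µM in the primary screen, cut at about 50% in these data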;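 note: plate controls were negative control wells for no effect and 2.5 mM tranylcypromine positive control for full effect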
CD11b adhes enh – CD11b/CD18-fibrinogen binding enhancement; P05107+P11215; K562 CD11b/CD18 adhesion to fibrinogen, ATPlite luminescence; activation, % at 10 µM; 93,000 tested, 0.07% active; AID 1499;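 active = 10 µM primary screen giving 50% or more activity, confirmed by 40% or more on retest at that dose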
Target sequence (P05107 whole entry, looked up, other chains not shown): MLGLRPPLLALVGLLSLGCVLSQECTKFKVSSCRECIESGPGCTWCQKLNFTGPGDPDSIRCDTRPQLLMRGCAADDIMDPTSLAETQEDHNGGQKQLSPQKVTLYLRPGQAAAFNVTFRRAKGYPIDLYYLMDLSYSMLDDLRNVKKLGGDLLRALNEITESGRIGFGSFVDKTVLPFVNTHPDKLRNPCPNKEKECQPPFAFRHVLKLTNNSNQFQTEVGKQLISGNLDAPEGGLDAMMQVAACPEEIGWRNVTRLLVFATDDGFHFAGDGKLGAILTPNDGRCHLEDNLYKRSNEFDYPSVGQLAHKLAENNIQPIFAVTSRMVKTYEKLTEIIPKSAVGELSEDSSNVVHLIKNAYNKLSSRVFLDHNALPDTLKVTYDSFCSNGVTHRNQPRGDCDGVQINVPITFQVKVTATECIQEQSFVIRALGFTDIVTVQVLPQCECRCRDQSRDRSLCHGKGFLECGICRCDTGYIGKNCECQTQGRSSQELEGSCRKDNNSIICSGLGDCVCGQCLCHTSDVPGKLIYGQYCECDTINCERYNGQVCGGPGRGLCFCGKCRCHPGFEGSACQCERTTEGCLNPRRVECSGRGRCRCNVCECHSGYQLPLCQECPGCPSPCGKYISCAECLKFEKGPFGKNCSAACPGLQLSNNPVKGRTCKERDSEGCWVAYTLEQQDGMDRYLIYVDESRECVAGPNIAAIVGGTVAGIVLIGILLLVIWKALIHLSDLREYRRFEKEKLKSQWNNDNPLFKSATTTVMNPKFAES
Mac1 fbg inh – CD11b/CD18-fibrinogen binding inhibition. P05107+P11215. K562 CD11b/CD18 adhesion to fibrinogen, ATPlite luminescence; Mn2+ added to activate the integrin. inhibition, % at 10 µM. 93,000 tested, 0.54% active;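 active = primary inhibition of 50% or more at 10 µM, then 40% or more on retest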
CYP2C9 inh – human CYP2C9 inhibition. CYP2C9 Supersomes, luciferin-H conversion, luminescence. 96,000 tested, 20% active. AID 777. inhibition, % at 5 µM;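 active = blocking of liver enzyme CYP2C9 beyond about 50% at 5 µM, limit read from the data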
CYP2C19 act – increases human CYP2C19 enzyme activity | P33261 | activation factor at 5 µM | 96,000 tested, under 10 active | recombinant CYP2C19, luciferin-H EGE luminescence; active compounds read high; 0 = fully inhibited enzyme, 1 = untreated enzyme | AID 1025;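 active = activation factor of at least 2 at 5 µM in the primary screen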;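 note: 0 = wells with 2.5 mM tranylcypromine and 1 = vehicle-only wells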
CYP2C9 act – CYP2C9 (human) activation | 96,000 tested, 1.4% active | AID 1024 | activation factor at 5 µM | recombinant CYP2C9, luciferin-H conversion, luminescence; active compounds read high; factor 1 = untreated enzyme, 0 = blocked;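 active = activation factor of 2 or more for CYP2C9 at a 5 µM dose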;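 note: 0 = sulfaphenazole-blocked wells and 1 = vehicle-only wells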
The depositor's hits bear a star; . = not tested or not shown. Sampled rows, rich in hits. Any-hit rate of the full collection: about 28%.

SMILES	CYP2C19 inhib	CD11b adhes enh	Mac1 fbg inh	CYP2C9 inh	CYP2C19 act	CYP2C9 act
Fc1ccc(N=C2NN=C(c3cc(F)ccc3F)CS2)cc1	.	4	18	.	.	.
Cc1cc(C)n2nc(SC3CCCCN(C(=O)c4ccc(F)cc4)C3=O)nc2n1 (stereo unspecified)	-2	.	.	8	1	0.9
Cc1onc(-c2ccccc2Cl)c1C(=O)Nc1nnc(-c2ccc(Br)cc2)s1	14	-7	98	40	0.9	0.6
O=C(CN(c1ccc(F)cc1)S(=O)(=O)c1ccccc1)NCc1ccco1	51*	-2	-1	73*	0.5	0.3
CCOc1ccccc1NC(=O)CN(C)S(=O)(=O)c1ccc(OC)c(C)c1	99*	4	27	-20	0	1.2
Cc1ccc(/C(O)=C2\C(=O)C(=O)N(CC(C)O)C2c2ccc(N(C)C)cc2)cc1 (stereo unspecified)	18	0	-10	-6	0.8	1.1
Cc1cccc(-c2c3c(=O)n(C)c(=O)n(C)c3cn2C2CCCCC2)c1	35	4	-11	22	0.7	0.8
CC(C)SC1=NC(C)(C)C=C(/C=C/c2ccc(Cl)cc2Cl)N1	69*	-4	-53	62*	0.3	0.4
CC(=O)C(C(C)=O)c1c(Cl)c(O)c(O)c2c(C(=O)c3ccccc3)coc12	9	2	15	86*	0.9	0.1
CCCCNC(=O)Oc1cccc(N2CCCC2=O)c1	2	-3	-12	-15	1	1.2
CCOC(=O)CCCNC(=O)COC(=O)CCC(=O)c1ccc(F)cc1	7	-2	-4	12	0.9	0.9
CCCOc1ccc(OCCNC2CCCC2)cc1	-13	.	.	-8	1.1	1.1
CCOc1ccc(N2C(=O)CC(N(CCc3ccc(OC)cc3)C(=O)c3cccc(F)c3)C2=O)cc1 (stereo unspecified)	.	20	2	.	.	.
CCC(CO)Nc1ncnc2c1cnn2-c1ccc(OC)cc1 (stereo unspecified)	19	3	3	17	0.8	0.8
O=C(NCC(=O)N(Cc1cccs1)C(C(=O)NC1CCCC1)c1ccncc1)c1ccco1 (stereo unspecified)	61*	-2	-10	72*	0.4	0.3
COc1ccc(Oc2c(-c3ccc(O)cc3O)n[nH]c2C)cc1	100*	-2	1	100*	0	0
CCOc1ccc2[nH]cc(C(=O)N3CCN(CC)CC3)c(=O)c2c1	-7	-4	-10	-1	1.1	1
COc1ccc(S(=O)(=O)N(C)C2CCN(C)CC2)cc1	20	-3	12	0	0.8	1
COc1ccc(C(=O)Nc2cc(C(F)(F)F)ccc2-n2cncn2)cc1	37	3	-17	20	0.6	0.8
CCc1nc(N2CCN(Cc3ccc4c(c3)OCO4)CC2)c2oc3ccccc3c2n1	32	1	9	51*	0.7	0.5
COc1ccc2cc(C(=O)NCc3ccco3)c(=O)oc2c1	24	1	0	18	0.8	0.8
O=C1NC2(CCCCCC2)C(=O)N1Cc1ccc([N+](=O)[O-])cc1	.	-6	11	.	.	.
Cc1ccc(C2=NCCNC2=O)c(C)c1	-3	0	-7	5	1	0.9
O=c1c2c(nc3c(-c4ccccc4)c[nH]n13)CCCC2	15	1	22	37	0.8	0.6
O=C(CCn1c(=O)oc2ccccc21)Nc1cccc(Cl)c1	55*	1	-59	-102	0.4	2*
SMILES	CYP2C19 inhib	CD11b adhes enh	Mac1 fbg inh	CYP2C9 inh	CYP2C19 act	CYP2C9 act
Cc1ccccc1C1CC(c2ccccc2OC(F)F)Nc2ncnn21 (stereo unspecified)	75*	4	-16	60*	0.2	0.4
CN1CCN(S(=O)(=O)c2ccc3c(c2)OCCO3)CC1	46	2	-4	-22	0.5	1.2
COc1ccccc1C1=NOC(COC(=O)c2ccc3ccccc3n2)C1 (stereo unspecified)	35	0	-1	-121	0.7	2.2*
Nc1nc(Nc2ccc(Cl)cc2)nc2ccccc12	44	-4	85*	46	0.6	0.5
CN(C)c1ccc(C(=O)C(O)c2ccc(C(C)(C)C)cc2)cc1 (stereo unspecified)	45	-6	16	13	0.6	0.9
CCOC(=O)CC1C(=O)NCCN1S(=O)(=O)c1ccc(Cl)cc1Cl (stereo unspecified)	15	.	.	24	0.8	0.8
CN(C)c1ccc(C(=O)OCc2ccc(Br)cc2)cc1	48	0	5	12	0.5	0.9
CCCCN(CC)S(=O)(=O)N1CCC(C(=O)NCc2ccc(F)cc2)CC1	58*	2	-1	47	0.4	0.5
COCCOC(=O)C1=C(N)OC2=C(C(=O)CC(C)(C)C2)C1c1cccnc1 (stereo unspecified)	27	-4	-50	16	0.7	0.8
COc1cc(SC)ccc1C(=O)NCc1ccccc1	.	-5	14	.	.	.
c1ccc(Cc2nnc(N3CCOCC3)c3ccccc23)cc1	42	-2	-7	34	0.6	0.7
CC(C)C(NS(=O)(=O)c1cccs1)C(=O)NCc1ccc2c(c1)OCO2 (stereo unspecified)	94*	3	-17	84*	0.1	0.2
COc1cc(-c2nc(-c3ccccc3)c(-c3cccs3)[nH]2)cc(OC)c1O	61*	0	12	82*	0.4	0.2
N#Cc1c(NC(=O)CSc2ncc(-c3ccccc3)n2CC2CCCO2)sc2c1CCCC2 (stereo unspecified)	60*	0	19	73*	0.4	0.3
COCCNC(=O)C(OC(=O)CC1Sc2ccccc2NC1=O)c1ccncc1 (stereo unspecified)	83*	2	-8	87*	0.2	0.1
CN(C(=O)CSc1nc(-c2ccc(F)cc2)cs1)C1CCS(=O)(=O)C1 (stereo unspecified)	37	-4	7	-264	0.6	3.6*
COC(=O)c1onc(C(=O)c2ccccc2)c1C(=O)OC	62*	3	-16	51*	0.4	0.5
Cn1cnnc1SC(C(=O)Nc1cc(Cl)cc(Cl)c1)c1ccccc1 (stereo unspecified)	-12	-6	0	18	1.1	0.8
CCCNC(=O)C1CNc2ccccc2O1 (stereo unspecified)	-8	-5	4	-3	1.1	1
C=CCn1cnc2scc(-c3ccc(C)cc3)c2c1=O	92*	0	-31	65*	0.1	0.3
Cn1ncc2c(=O)n(CC(=O)NC34CC5CC(CC(C5)C3)C4)cnc21	-6	-3	-1	-21	1.1	1.2
N#Cc1c(NC(=O)CSc2ccccn2)oc(-c2ccccc2)c1-c1ccccc1	-17	-2	9	86*	1.2	0.1
O=c1oc2ccccc2c(Nc2cccc(O)c2)c1[N+](=O)[O-]	91*	-1	2	18	0.1	0.8
Cn1c(=O)c2c(SCc3cccnc3)nc(CC(C)(C)C)nc2n(C)c1=O	90*	4	-6	98*	0.1	0
COC(=O)COc1ccc(S(=O)(=O)Nc2ccc3c(c2)OCO3)cc1	99*	5	-11	93*	0	0.1
